43 compounds from PubChem BioAssay (NCATS) can be followed below.

The target in assay [1] is Nucleoprotein (Lymphocytic choriomeningitis virus (strain Armstrong)) (UniProt P09992). Briefly: qHTS for Inhibitors of the Functional Ribonucleoprotein Complex (vRNP) of Lymphocytic Choriomeningitis Arenaviruses (LCMV): LCMV Primary Screen - GLuc reporter signal (AID 1347086). Note: series mostly up to about 57 µM; nearly all actives have a fitted effect of over 70% in size. In general terms: In qHTS, concentration-response curves come from the screen itself.
Chain of Nucleoprotein (Lymphocytic choriomeningitis virus (strain Armstrong)) (P09992 whole entry, looked up): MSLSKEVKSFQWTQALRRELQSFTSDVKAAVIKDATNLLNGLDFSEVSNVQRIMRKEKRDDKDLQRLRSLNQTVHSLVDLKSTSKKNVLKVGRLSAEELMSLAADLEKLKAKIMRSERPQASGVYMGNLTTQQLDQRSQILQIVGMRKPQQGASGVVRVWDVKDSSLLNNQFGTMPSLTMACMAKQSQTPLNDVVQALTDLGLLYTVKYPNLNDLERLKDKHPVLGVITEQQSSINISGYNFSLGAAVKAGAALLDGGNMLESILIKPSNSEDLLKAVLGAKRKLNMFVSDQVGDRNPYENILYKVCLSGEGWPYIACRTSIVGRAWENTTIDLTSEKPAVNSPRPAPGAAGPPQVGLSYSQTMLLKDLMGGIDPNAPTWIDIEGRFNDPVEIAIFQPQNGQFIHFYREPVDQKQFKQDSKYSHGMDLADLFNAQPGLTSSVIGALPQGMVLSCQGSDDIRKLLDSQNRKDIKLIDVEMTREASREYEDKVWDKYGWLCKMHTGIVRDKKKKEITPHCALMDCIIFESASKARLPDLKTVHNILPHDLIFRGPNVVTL
Assay [2] is described as follows: qHTS of pediatric cancer cell lines to identify multiple opportunities for drug repurposing: Primary screen for TC32 cells (AID 1347089; active = well fitted curve in the direction sought with a large enough effect; an effect the other way counts as inactive or inconclusive; note: nearly all actives have a fitted effect of over 60% in size). The procedure, abridged: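 Measured quantity: luminescence from CellTiter-Glo, reflecting metabolically active TC32 cells following 48 h of compound. Curves came straight from multi-point titrations, with 8 or 11 points in primary and 11 in confirmatory screening.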

Assay [3] in a line: qHTS of pediatric cancer cell lines to identify multiple opportunities for drug repurposing: Primary screen for DAOY cells (AID 1347090; active = well fitted curve in the direction sought with a large enough effect; an effect the other way counts as inactive or inconclusive; note: series mostly up to about 46 µM; nearly all actives have a fitted effect of over 55% in size). Put shortly: (§1)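 Cell viability, CellTiter-Glo luminescence; 500-1,000 cells/well, 8- or 11-point titration, 48 h compound exposure at 37 degrees C, 5% CO2. Controls: DMSO neutral, bortezomib 2.3 µM final as positive.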
Assay [4] can be described thus: qHTS of pediatric cancer cell lines to identify multiple opportunities for drug repurposing: Primary screen for SJ-GBM2 cells (AID 1347091; active = well fitted curve in the direction sought with a large enough effect; an effect the other way counts as inactive or inconclusive). The procedure, abridged:
as §1

Assay [5] is described as follows: qHTS of pediatric cancer cell lines to identify multiple opportunities for drug repurposing: Primary screen for A673 cells (AID 1347092; active = well fitted curve in the direction sought with a large enough effect; an effect the other way counts as inactive or inconclusive; note: nearly all actives have a fitted effect of over 45% in size). The procedure, abridged:
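Cells are plated, rested 5 h, dosed by pintool, incubated 48 h, then lysed with CellTiter-Glo and read by luminescence. DMSO is the neutral control; bortezomib at 2.3 uM final is the positive control.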

The nature of assay [6]: qHTS of pediatric cancer cell lines to identify multiple opportunities for drug repurposing: Primary screen for SK-N-MC cells (AID 1347093; active = well fitted curve in the direction sought with a large enough effect; an effect the other way counts as inactive or inconclusive; note: series mostly up to about 46 µM). The procedure, abridged:
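Metabolically active cells were quantified by ATP-dependent luminescence (CellTiter-Glo, 15 min at room temperature) following 48 h treatment. Cells had been plated at 500-1,000 per well and settled for 5 h beforehand.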

Assay [7] is described as follows: qHTS of pediatric cancer cell lines to identify multiple opportunities for drug repurposing: Primary screen for BT-37 cells (AID 1347094; active = well fitted curve in the direction sought with a large enough effect; an effect the other way counts as inactive or inconclusive; note: series mostly up to about 57 µM). Put shortly: (§2)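 Phenotypic viability qHTS, 48 h compound exposure, CellTiter-Glo luminescence read-out; multi-concentration dosing so that potency and efficacy derive directly from the primary screen's curves.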
Assay [8] in a line: qHTS of pediatric cancer cell lines to identify multiple opportunities for drug repurposing: Primary screen for NB-EBc1 cells (AID 1347095; active = well fitted curve in the direction sought with a large enough effect; an effect the other way counts as inactive or inconclusive). Put shortly:
as §2

Assay [9] in a line: qHTS of pediatric cancer cell lines to identify multiple opportunities for drug repurposing: Primary screen for U-2 OS cells (AID 1347096; active = well fitted curve in the direction sought with a large enough effect; an effect the other way counts as inactive or inconclusive; note: nearly all actives have a fitted effect of over 50% in size). The procedure, abridged: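 Cells (500-1,000/well) rested 5 h, then received compounds for 48 h; metabolically active cells were measured by CellTiter-Glo luminescence. Final concentrations spanned up to 46 µM (MIPE, 11-point) or 0.59 nM-46 µM (NPC, 8-point) in primary screens, 11-point in follow-ups.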

Assay [10] is described as follows: qHTS of pediatric cancer cell lines to identify multiple opportunities for drug repurposing: Primary screen for Saos-2 cells (AID 1347097; active = well fitted curve in the direction sought with a large enough effect; an effect the other way counts as inactive or inconclusive; note: nearly all actives have a fitted effect of over 40% in size). The procedure, abridged:
as §2

Inconclusive results are not listed. A call without a number means that no potency is given here. The source made the active and inactive calls. Unless noted, calls come from the whole dose curve.

With `COc1ccc(-n2nc(CCC(=O)N(C)O)cc2-c2ccc(Cl)cc2)cc1`, the Potency entry in assay [1] was “inactive”.

`CCOC(=O)OC(C)OC1=C(C(=O)Nc2ccccn2)N(C)S(=O)(=O)c2ccccc21` (configuration not stated): the Potency result in [1] was “inactive”.

`CC1(C)O[C@@H]2C[C@H]3[C@@H]4CCC5=CC(=O)CC[C@]5(C)[C@@]4(F)[C@@H](O)C[C@]3(C)[C@]2(C(=O)CCl)O1`: the Potency entry in [1] was “inactive”.

Turning to `CC1=C(CC(=O)O)c2cc(F)ccc2/C1=C\c1ccc(S(C)=O)cc1` (configuration not stated), the Potency entry in assay [1] is “inactive”.

For `C[C@H]1NCc2cc(-c3ccc4c(=O)c(C(=O)O)cn(C5CC5)c4c3OC(F)F)ccc21`, the Potency result in assay [1] was “inactive”.

Consider `O=C1c2ccccc2S(=O)(=O)N1CCCCN1CCN(c2ncccn2)CC1`, for which the Potency result in assay [1] was “inactive”.

As for `Cc1cc(N)c2cc(NC(=O)Nc3ccc4nc(C)cc(N)c4c3)ccc2n1`, in assay [1], the Potency result was “inactive”.

Consider `CCc1cccc2c(CCO)c[nH]c12`, for which the Potency result in assay [1] was “inactive”.

On to `N/C(=N\N=C\c1ccc(Cl)cc1)N/N=C/c1ccc(Cl)cc1`, for which the Potency entry in assay [1] was “inactive”.

Turning to `CN(C)C/C=C(/c1ccc(Br)cc1)c1cccnc1`, in [1], the Potency entry was “inactive”.

For the compound `Cc1cccc(Nc2cc(Cl)nc(SCC(=O)O)n2)c1C`, the Potency result in [1] is “inactive”.

As for `CC(C)(C)c1nnc(NS(=O)(=O)c2ccc(N)cc2)s1`, in [1], the Potency entry is “inactive”.

As to `CCC(C(=O)OCCOCCN(CC)CC)c1ccccc1` (configuration not stated), in assay [1], the Potency result is “inactive”.

Turning to `CC(=O)OCC(=O)[C@@]1(O)CCC2C3CCC4=CC(=O)CC[C@]4(C)C3[C@@H](O)C[C@@]21C` (some centres not stated), the Potency entry in [1] was “inactive”.

With `C=CCCCCCCCCC(=O)O`, the Potency result in [1] is “inactive”.

For `O=C(OCC(COC(=O)c1cccnc1)(COC(=O)c1cccnc1)COC(=O)c1cccnc1)c1cccnc1`, in [1], the Potency result was “inactive”.

Take `C[C@]12CCC(=O)C=C1CC[C@@H]1[C@@H]2[C@@H](O)C[C@@]2(C)[C@H]1CC[C@]2(O)C(=O)CO`: the Potency result in assay [1] was “inactive”.

Regarding `CCCCCCCCOc1ccccc1C(=O)Nc1ccc(C(=O)OCC[N+](C)(CC)CC)cc1`, in [1], the Potency entry was “inactive”.

`CO/N=C(\C(=O)O)c1csc(NC(=O)CCl)n1`: the Potency entry in [1] was “inactive”.

Regarding `OC(CCN1CCCCC1)(c1ccccc1)c1ccccc1`, the Potency entry in [1] was “inactive”.

With `CC(C(O)c1ccc(O)cc1)N1CCC(Cc2ccccc2)CC1` (configuration not stated), in [1], the Potency result was “inactive”.

As for `CCOC(=O)C(C#N)=C(c1ccccc1)c1ccccc1`, the Potency entry in [1] is “inactive”.

On to `O=C1[C@H]2CCCC[C@H]2C(=O)N1CCCCN1CCN(c2nsc3ccccc23)CC1`, for which, in assay [1], the Potency result was “inactive”.

For the compound `CC1=C(C)C(=O)C(C(CCCCCC(=O)O)c2ccccc2)=C(C)C1=O` (configuration not stated), the Potency entry in [1] is “inactive”.

With `CCCn1cnc2c1c(=O)n(CCCCC(C)=O)c(=O)n2C`, in [1], the Potency result is “inactive”.

Turning to `CNC(=O)c1cnn(-c2nc(N)c3ncn([C@@H]4O[C@H](CO)[C@@H](O)[C@H]4O)c3n2)c1`, the Potency result in assay [1] is “inactive”.

As to `N=C(N)c1ccc2cc(OC(=O)c3ccc(N=C(N)N)cc3)ccc2c1`, the Potency result in assay [1] was “inactive”.

For `Oc1ccc(Cl)cc1Cc1cc(Cl)ccc1O`, the Potency result in [1] is “inactive”.

With `CCOC(=O)[C@@](C)(N)Cc1ccc(O)c(O)c1`, the Potency result in [1] was “inactive”.

Turning to `C[C@]12CCC(=O)C=C1C=C[C@@H]1[C@@H]2CC[C@@]2(C)[C@H]1CC[C@@]21CCC(=O)O1`, the Potency result in [1] is “inactive”.

Regarding `NNC(=O)CP(=O)(c1ccccc1)c1ccccc1`, the Potency entry in assay [1] was “inactive”.

For `C[C@@H](CN(C)C)CN1c2ccccc2Sc2ccccc21`, the Potency result in assay [1] was “inactive”.

Turning to `CN(C)C(=O)CNC(=O)Cc1ccccc1`, in assay [1], the Potency entry was “inactive”.

`CCN1CCCC(OC(=O)C(c2ccccc2)c2ccccc2)C1` (configuration not stated): the Potency entry in assay [1] is “inactive”.

As for `C[C@@H]1CCN(C(=O)[C@H](CCCN=C(N)N)NS(=O)(=O)c2cccc3c2NC[C@H](C)C3)[C@@H](C(=O)O)C1`, the Potency entry in [1] was “inactive”.

`CC[C@H](c1ccc(O)cc1)[C@@H](CC)c1ccc(O)cc1`: the Potency entry in assay [1] was “inactive”.

Turning to `O=c1oc2c(O)c(O)cc3c(=O)oc4c(O)c(O)cc1c4c23`, the Potency entry in [1] was “inactive”.

Regarding `Cc1ccc(/C=N/n2c(-c3ccccc3)csc2=S)cc1`, the Potency result in [1] is “inactive”.

In the case of `COc1cc(O)c(C(=O)c2ccccc2)cc1S(=O)(=O)O`, the Potency result in assay [1] is “inactive”.

Turning to `O=C(O)CCCCCCNC1c2ccccc2CCc2ccccc21`, the Potency result in assay [2], in assay [3], in [4], in assay [5], in assay [6] and in assay [7] was “inactive” in each case. Besides, the Potency entry in assay [8] and in assay [9] was “inactive” each time.

For `COP(=O)(OC)C(O)C(Cl)(Cl)Cl` (configuration not stated), the Potency result in assay [1], in assay [2], in [3], in assay [4], in assay [5] and in assay [6] was “inactive” throughout. Moreover, the Potency result in [7], in [8], in assay [9] and in assay [10] was “inactive” throughout.

On to `Oc1c(Br)cc(Br)cc1Br`, for which the Potency entry in assay [1], in assay [2], in assay [3], in assay [4], in assay [5] and in assay [6] was “inactive” in each case. For the same compound, the Potency entry in assay [7], in [8], in assay [9] and in assay [10] was “inactive” in each case.

Turning to `CC(C)[N+](C)(CCC(C(N)=O)(c1ccccc1)c1ccccc1)C(C)C`, the Potency entry in assay [1], in assay [2], in [3], in [4], in assay [5] and in assay [6] was “inactive” each time. Besides, the Potency result in assay [7], in assay [8], in assay [9] and in assay [10] was “inactive” in each case.
